Screening data deposited in PubChem BioAssay by National Center for Advancing Translational Sciences (NCATS).
An excerpt weighted towards active compounds, which were near 19% of everything screened.
TDP1 cell noCPT – qHTS for Inhibitors of human tyrosyl-DNA phosphodiesterase 1 (TDP1): qHTS in cells in absence of CPT; DT40 Tdp1-/- hTDP1 cells, no CPT, ATP luminescence, 48 h; Potency, µM (highest dose often 46.2 µM), without a hit: at the highest dose activity change, negative = growth inhibition, actives largely listed as inhibitors; 15% of 420,000 active; AID 686978, 2013; also: potency is read from the fitted curve at half-maximal effect; % is scaled to controls: 0 for no effect and ±100 for the full control effect; nearly all actives have a fitted effect of over 55% in size
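Chicken DT40 Tdp1-/- cells stably complemented with human TDP1 were seeded at 400 cells/well with DMSO in place of 20 nM camptothecin. After compound pinning, cells grew at least 48 hr at 37 °C; viability read by CellTiter-Glo luminescence.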
HepG2 tox – qHTS for Inhibitors of TGF-b: Cytotox Counterscreen; HepG2 CAGA-GFP viability, ATP luminescence, 18 h; Potency, µM (series often up to 46.1 µM), for the others: at the top dose activity change, negative = cytotoxicity, usual class: cytotoxic; 0.76% of 410,000 active; also: potency is read from the fitted curve at half-maximal effect
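HepG2 CAGA-GFP cells (1000/well, DMEM with 1% FBS) received compound, then TGF-beta at 500 pg/mL final, and were incubated 18 hours at 37 degrees C. Viability was read by CellTiter-Glo luminescence. Media-only wells were set as complete cell-killing and DMSO as no toxicity.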
DT40 TDP1 CPT – qHTS for Inhibitors of human tyrosyl-DNA phosphodiesterase 1 (TDP1): qHTS in cells in presence of CPT. chicken DT40 Tdp1-/-;hTDP1 cells + 20 nM CPT, ATP luminescence, 48 h. Potency, µM (highest dose often 46.2 µM), for inactives: at the highest dose activity change, negative = growth inhibition, actives largely listed as inhibitors. 12% of 420,000 active; also: potency is read from the fitted curve at half-maximal effect; % is scaled to controls: 0 for no effect and ±100 for the full control effect; nearly all actives have a fitted effect of over 55% in size
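Chicken DT40 Tdp1-/- cells complemented with human TDP1, 400 cells/well, exposed to compounds plus 20 nM camptothecin for at least 48 h at 37 C; viability read as ATP content by CellTiter-Glo luminescence.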
IL1B secr inh – qHTS for Inhibitors of Inflammasome Signaling: IL-1-beta AlphaLISA Primary Screen; 4.7% of 360,000 active; activity change, % at 57.5 µM; THP-1 LPS/ATP IL-1B secretion, AlphaLISA, 16 h; active compounds read low; AID 743279, 2014; in the data active = activity change below about -50%; inconclusive = mostly about -30% to -49%; also: % is scaled to controls: 0 for no effect and ±100 for the full control effect
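THP-1 cells pretreated 1 hr with compounds (up to 57.5 uM final), then stimulated with LPS (250 ng/mL final) plus ATP (1.25 mM final); secreted IL-1B measured by AlphaLISA after 16 hr, decreased signal indicating inhibition.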
TGFb inhibitor – qHTS for Inhibitors of TGF-b; Potency, µM (highest dose often 46.1 µM), for inactives: top-dose activity, negative = inhibition, usual class: inhibitors; 1.2% of 410,000 active; HepG2 CAGA-GFP TGF-b/SMAD3 reporter, GFP fluorescence, 18 h; TGF-beta stimulated, 500 pg/mL final; AID 588855, 2011; also: potency is read from the fitted curve at half-maximal effect; % is scaled to controls: 0 for no effect and ±100 for the full control effect; nearly all actives have a fitted effect of over 65% in size
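HEPG2 CAGA-GFP, 1000 cells/well; 2 h settle, 37 C; cpd via pin tool; TGF-b 500 pg/mL final; 18 h, 37 C; GFP imaging ex488/em500-530; %Activity normalised to -TGF-b and +DMSO controls; CRC fit, curve class.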
TDP1 inh – qHTS Assay for Inhibitors of Tyrosyl-DNA Phosphodiesterase (TDP1); Tyrosyl-DNA phosphodiesterase 1 (Homo sapiens), Q9NUW8; recombinant TDP1, AlphaScreen DNA substrate cleavage; Potency, µM (highest dose often 130 µM), inactives show at the highest dose activity change, negative = inhibition, actives largely listed as inhibitors; 0.28% of 350,000 active; AID 485290, 2010; also: potency is read from the fitted curve at half-maximal effect; % is scaled to controls: 0 for no effect and ±100 for the full control effect; nearly all actives have a fitted effect of over 40% in size
Target sequence (Q9NUW8 whole entry, looked up): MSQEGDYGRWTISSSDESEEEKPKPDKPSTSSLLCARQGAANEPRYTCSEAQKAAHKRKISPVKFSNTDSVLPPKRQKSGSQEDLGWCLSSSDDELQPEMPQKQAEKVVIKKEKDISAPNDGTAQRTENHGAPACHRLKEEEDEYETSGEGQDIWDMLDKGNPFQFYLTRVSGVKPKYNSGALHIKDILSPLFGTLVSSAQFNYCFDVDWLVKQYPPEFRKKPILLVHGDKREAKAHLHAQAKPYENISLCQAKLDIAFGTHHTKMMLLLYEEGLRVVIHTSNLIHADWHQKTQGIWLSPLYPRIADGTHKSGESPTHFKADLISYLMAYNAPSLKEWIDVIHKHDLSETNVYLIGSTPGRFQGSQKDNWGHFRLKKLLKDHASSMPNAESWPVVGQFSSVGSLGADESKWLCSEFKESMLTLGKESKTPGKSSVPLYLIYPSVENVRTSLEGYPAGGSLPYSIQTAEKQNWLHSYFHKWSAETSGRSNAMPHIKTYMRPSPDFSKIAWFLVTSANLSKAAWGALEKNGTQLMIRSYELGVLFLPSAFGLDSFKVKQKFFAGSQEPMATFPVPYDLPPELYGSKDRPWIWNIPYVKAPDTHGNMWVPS
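AlphaScreen read-out: signal falls as enzyme removes the 3' tyrosine-FITC from a 5'-biotinylated DNA oligo (15 nM, 5 min, RT). Enzyme was E. coli-made recombinant Tdp1 at 1 nM, exposed to compound for 15 min beforehand; beads 10 ug/ml, 10 min.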
Starred values were filed as active, the others as inactive; ? = inconclusive; . = no result given; ! = a repeat was not active; [ ] = dose if it differs, or a comment. Unless noted, calls follow the shape of the dose curve; as a rule, active = well fitted curve in the direction sought with a large enough effect; inconclusive = small, poorly fitted or top-dose-only effect, or another doubt; inactive = no such curve, though single readings can be large; an effect the other way counts as inactive or inconclusive.

SMILES | TDP1 cell noCPT | HepG2 tox | DT40 TDP1 CPT | IL1B secr inh | TGFb inhibitor | TDP1 inh
Cc1ccc(NC(=O)CNC2CCS(=O)(=O)C2)cc1C (configuration not stated) | 1% | 4% | 5% | 6 | -7% | 6%
CCOC(=O)C(CCc1ccccc1)NC1CCc2ccccc2N(CC(=O)O)C1=O (configuration not stated) | . | . | . | . | . | 17%
O=C(Nc1ncc([N+](=O)[O-])s1)c1cccs1 | 10µM* | 13µM*! | 18µM* | 9 | ? | 1%
O=C(O)c1cc([N+](=O)[O-])ccc1C(=O)Nc1ccccc1 | 2% | -7% | 16% | 12 | -4% | 0%
Cc1ccc(Cn2c(/C=C/c3ccco3)nc3ccccc32)cc1 | 15µM* | -1% | ? | -105* | -2% | -3%
CCCCc1nc2c(c3c1C[C@H](C)OC3)CN(S(=O)(=O)c1ccc(C)cc1)CC2 | . | . | . | . | . | 5%[21 µM]
CC1CCC(NC(=O)COc2ccc(C(=O)c3ccccc3)cc2)CC1 (configuration not stated) | 10µM* | -34% | ? | -65* | -23% | 1%
N#Cc1ccc(CN2CCN(C(=O)c3cc(C4CC4)nn3-c3ccccc3)CC2)cc1 | 21µM* | -37% | 23µM* | -3 | ? | 2%
O=C(O)c1ccc(N2C(=O)/C(=C/C=C/c3ccccc3)SC2=S)cc1 | 4% | -5% | 13% | -5 | -12% | -4%
Cc1cccc(C)c1NC(=O)CN(C)C(=O)CSC(=S)N1CCCC1 | 12% | 1% | -3% | 16 | 1% | -4%
COc1ccc(N2CCN(c3c4c(nc5nncn35)CCC4)CC2)cc1 | 8.2µM* | -25% | 8.2µM* | . | . | 2%
COc1ccc(NC(=O)Nc2nnc(N3CCCC3)s2)cc1 | ? | -9% | -14% | . | ? | 0%
CCOc1cc(C=NNC(=O)c2cccc(S(=O)(=O)N3CCCC3)c2)ccc1O | ? | -20% | -29% | -2 | -4% | 1%
CCC(C(=O)Nc1c(C)cc(C)cc1C)n1c(=O)c(-c2ccccc2NC(C)=O)nc2ccccc21 (configuration not stated) | ? | -15% | -23% | . | 7% | 6%
Cc1cc(N)n2nc(-c3ccccc3)c(-c3ccccc3)c2n1 | 1.6µM* | 2% | 1.5µM* | 12 | 10% | 6%
CN(CC(=O)Nc1cccc(F)c1)C(=O)c1cccc(S(=O)(=O)N2CCN(c3ccc(F)cc3)CC2)c1 | 21µM* | -29% | 21µM* | -1 | 13µM* | .
CC(O)(c1cccc(F)c1)c1nc(-c2cc3ccccc3o2)cs1 (configuration not stated) | 23µM* | -34% | ? | 27 | ? | .
Cc1cc(C(=O)Nc2ccc(CC(=O)O)cc2)c(C)o1 | -3% | 9% | 0% | -9 | -2% | 4%
CCc1ccccc1NC(=O)c1cc([N+](=O)[O-])ccc1N1CCOCC1 | 12% | -15% | -19% | 26 | 11% | 1%
Cc1cc2oc3c(c(=O)c2cc1C)C(c1ccc(C(C)C)cc1)N(CCCN1CCOCC1)C3=O (configuration not stated) | ? | -45% | 21µM* | -4 | ? | 3%
